Compound activity from PubChem BioAssay.
Shown are actives, neighbours in structure and some others; about 11% of the full set was active somewhere.
IMPase Li cell: cell-permeable IMPase inhibitors with lithium potentiation. CHO-M1 cells, IP1 TR-FRET (IP-One), carbachol + lithium. Potency, µM (top dose mostly 59.4 µM), for inactives: at the highest dose activity, negative = IMPase inhibition, most hits filed as inhibitors. hit rate 0.35% among 210,000. AID 1457; active = well fitted curve in the direction sought with a large enough effect; inconclusive = small, poorly fitted or top-dose-only effect, or another doubt; inactive = no such curve, though single readings can be large; an effect the other way counts as inactive or inconclusive;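 also: IP1 builds up when IMPase is blocked and the TR-FRET signal falls; potency is read from the fitted curve at half-maximal effect; plate controls were basal vehicle for no effect and high inhibitor control for full effect; nearly all actives have a fitted effect of over 50% in size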
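Lithium-sensitised IP1 accumulation assay; M1-expressing CHO cells treated 30 min at 37C with compound. Competitive antibody detection by time-resolved FRET followed a 10 min room-temperature lysis step.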
IMPase inh: IMPase inhibition in cells | P97697 | CHO-M1 cells, IP1 accumulation, HTRF TR-FRET ratio | inhibition (IP1 accumulation), % at 46.1 µM | 120,000 tested, under 10 active | AID 901; active = well fitted curve in the direction sought with a large enough effect in the signal ratio, not every such curve was filed as active; inconclusive = small, poorly fitted or top-dose-only effect, or a change in a side signal; inactive = no such curve, though single readings can be large or run the other way; the % refers to the signal ratio;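 also: cells stimulated with carbachol in lithium chloride buffer; plate controls were DMSO basal wells for no effect and reference inhibitor wells for full effect; higher means more IMPase inhibition seen as more IP1 and lower FRET ratio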
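CHO-M1, 2000 cells/well, cultured 16–30 h; cpd up to 46 uM; carbachol (50 uM solution, stimulation buffer w/ 50 mM LiCl, pH 7.4), 30 min 37C; IP-One TR-FRET, 10 min RT; Ex 320/Em 665, 620; Hill-fit AC50.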
PNC inhibitor: perinucleolar compartment assembly inhibition | PC3M PTB-GFP, PNC prevalence imaging, 16 h; stronger effect = lower value | activity change (PNC), negative = inhibition, % at 10 µM | hit rate 3.1% among 140,000;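 active = readout at or below -70, meaning at least 70% loss of cells showing the perinucleolar compartment, a nuclear body marking cancer cells; inconclusive = readout between -30 and a set limit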;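 also: plate controls were DMSO wells for no effect and camptothecin positive control wells for full effect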
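Read-out is percentage of cells bearing a perinucleolar compartment, from automated 20x imaging of fixed, Hoechst-stained PC3M PTB-GFP cells. Cells were seeded 4 h, then exposed 16 h to compound (23 nl of library stock) in duplicate plates.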
ALOX12 inhib: 12-hLO (ALOX12) enzyme inhibition; purified 12-hLO, xylenol orange hydroperoxide absorbance; AID 1452; Potency, µM (doses to about 57.1 µM), without a hit: top-dose activity change, negative = inhibition, most hits filed as inhibitors; P18054; hit rate 0.12% among 150,000; active = well fitted curve in the direction sought with a large enough effect; inconclusive = small, poorly fitted or top-dose-only effect, or another doubt; inactive = no such curve, though single readings can be large; an effect the other way counts as inactive or inconclusive; also: potency is read from the fitted curve at half-maximal effect; nearly all actives have a fitted effect of over 55% in size
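Hydroperoxide output read as Fe(III)-xylenol orange absorbance, 573-to-405 nm ratio, after 30 min reaction with 40 uM arachidonic acid. Enzyme: 150 nM purified human 12hLO, 15 min compound preincubation; 25 mM Hepes pH 7.0, room temperature.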
HPGD inh: inhibitors of human 15-hydroxyprostaglandin dehydrogenase (HPGD). purified HPGD, NADH fluorescence kinetic, PGE2 substrate. Potency, µM, without a hit: top-dose activity change, negative = inhibition, hits mostly inhibitors. AID 894. P15428. hit rate 4.3% among 150,000; also: potency is read from the fitted curve at half-maximal effect
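NADH formation kinetics: reaction with 30 uM PGE2 and 1 mM NAD+ (final), 20 nM enzyme, Tris-HCl pH 8 with Tween 20, after 15 min compound preincubation at room temperature. Fluorescence change, last versus first of five reads.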
ALDH1A1 block: ALDH1A1 (human) enzyme inhibition | P00352 | Purified ALDH1A1, NADH fluorescence, propionaldehyde substrate | Potency, µM (titrated, usually from 75.3 µM), for the others: top-dose activity, negative = inhibition, usual class: inhibitors | hit rate 7.3% among 220,000 | AID 1030;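 also: potency is read from the fitted curve at half-maximal effect; plate controls were no enzyme wells and a reference inhibitor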
Target sequence (P00352 whole entry, looked up): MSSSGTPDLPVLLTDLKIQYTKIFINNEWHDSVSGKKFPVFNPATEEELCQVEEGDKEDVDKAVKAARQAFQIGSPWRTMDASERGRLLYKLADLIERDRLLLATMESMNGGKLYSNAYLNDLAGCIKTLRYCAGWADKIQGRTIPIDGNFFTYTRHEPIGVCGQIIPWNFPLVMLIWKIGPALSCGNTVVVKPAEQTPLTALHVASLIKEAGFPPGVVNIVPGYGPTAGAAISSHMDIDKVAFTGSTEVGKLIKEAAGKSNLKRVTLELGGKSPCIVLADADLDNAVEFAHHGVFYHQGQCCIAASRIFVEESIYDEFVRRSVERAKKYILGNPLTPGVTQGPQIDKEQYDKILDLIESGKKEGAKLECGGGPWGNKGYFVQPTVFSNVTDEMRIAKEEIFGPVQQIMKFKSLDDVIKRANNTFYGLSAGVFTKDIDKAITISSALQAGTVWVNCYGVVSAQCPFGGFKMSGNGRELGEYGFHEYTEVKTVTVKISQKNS
Numbers without * were called inactive; ? = inconclusive; · = no result given; [ ] = remark or other dose. Unless noted, calls follow the shape of the dose curve; as a rule, active = well fitted inhibition curve with a large enough effect (not every such curve was filed as active); inconclusive = small, poorly fitted or top-dose-only effect, or another doubt; inactive = no such curve, though single readings can be large or run the other way. Unless noted, % is scaled to controls: 0 for no effect and ±100 for the full control effect.

SMILES	IMPase Li cell	IMPase inh	PNC inhibitor	ALOX12 inhib	HPGD inh	ALDH1A1 block
COc1ccc(C2=NOC(C(=O)N3CCCc4ccccc43)C2)cc1 (stereo unspecified)	13.3%[38.3 µM]	4.5	-3.9	1.4%	-8.8%	12.6µM*
O=C(CSc1nnc(C2CC2)n1-c1ccccc1)NCc1ccco1	5.4%[38.3 µM]	-1.6	-21.8	0.3%	-11.0%	-3.3%
Cc1cc2c(nc1C)CCCN2C[C@@H](O)CN1CCN(C)CC1	·	·	·	·	·	-12.1%[13.5 µM]
CCN(C(=O)CSc1nc2nc(C)cc(C)n2n1)c1cccc(C)c1	2.3%[38.3 µM]	-1.7	13.1	-6.9%	25.1µM*	?
Cc1nn(-c2ccccc2)c2c1C(c1ccccc1)C(C#N)=C(N)O2 (stereo unspecified)	3.0%	18.8	5.4	-11.6%	31.6µM*	3.55µM*
CC(C)CN1CCc2nc(-c3ccccc3)c3c(c2CC1)COC(C)C3 (stereo unspecified)	·	·	·	·	·	9.4%[13.5 µM]
CCOC(=O)c1c(C)oc2ccc(N(C(=O)Oc3ccccc3)S(=O)(=O)c3ccc(CC)cc3)cc12	·	-3.1	·	·	·	·
CCOc1ccc(C(=O)NC(=S)Nc2ccc(N3CCC(C)CC3)cc2)cc1[N+](=O)[O-]	10.8%	4.1	-118.9*	-2.7%	-30.0%	7.94µM*
CCn1c(-c2csc3c2CCCC3)n[nH]c1=S	-5.6%	·	32.9	-3.0%	25.1µM*	?
O=C1CSC(=S)N1CC1CCCO1 (stereo unspecified)	0.9%[38.3 µM]	1.1	22.0	-4.8%	-2.0%	?
Cc1ccc(C)c(OCCCC(=O)Nc2nccs2)c1	-3.0%[38.3 µM]	-4.1	18.2	2.8%	-14.9%	7.1%
CC1(C)C(=O)C=C[C@@]2(C)C1C=C[C@@]1(C)C2CC[C@@]2(C)C(c3ccoc3)OC(=O)C3OC312 (stereo partly specified)	11.2%	·	·	-1.0%	1.0%	-8.8%
Cc1ccc(NC(=O)OCc2ccccc2S(C)=O)cc1 (stereo unspecified)	10.0%	·	·	·	·	7.5%
Brc1ccccc1-c1nnc(CSc2nnnn2-c2ccccc2)o1	39.2%[38.3 µM]	-5.9	35.2	-0.3%	15.8µM*	10µM*
CCOCCn1c(COc2ccccc2)nc2ccccc21	6.9%[38.3 µM]	-5.8	5.5	-5.3%	-9.1%	0.7%
CCCCc1nnc(NC(=O)C(C)Sc2nc(O)c(Cc3ccccc3)c(=O)[nH]2)s1 (stereo unspecified)	-0.5%	·	·	·	·	-3.4%
CCC(=O)NNC(=O)CCC(=O)Nc1cccc(Cl)c1C	-0.9%	·	·	·	·	8.3%
CC(NC(=O)Nc1ccc([N+](=O)[O-])cc1)C(c1ccccc1)N1CCOCC1 (stereo unspecified)	30.8%	·	·	·	·	2.51µM*
CCOC(=O)c1ccc2c(c1)C(=O)N(C1CCCCC1)C2=O	-0.6%[38.3 µM]	8.5	-8.7	-1.6%	-7.9%	22.4µM*
CC(C(=O)N1CCCCC1)n1sc2ccccc2c1=O (stereo unspecified)	-0.6%	?	32.7	-5.1%	3.55µM*	3.1%
CC1=CCC2C(=O)N(CCc3c[nH]c4ccccc34)C(=O)C2C1 (stereo unspecified)	-4.4%	13.3	8.3	0.1%	-15.8%	-15.4%
CN1CCNC(=O)C1CC(=O)NCC1(c2ccccc2)CCCCC1 (stereo unspecified)	-2.4%	·	·	·	·	15.8µM*
O=C(Oc1ccc2[nH]cc(CCN3C(=O)c4ccccc4C3=O)c2c1)c1ccco1	3.0%[38.3 µM]	0.1	9.0	-14.2%	-15.7%	?
Cc1ccc(S(=O)(=O)N2CCN(C(C(=O)Nc3ccc(F)cc3)c3ccccc3)CC2)cc1 (stereo unspecified)	-3.2%	8.5	-5.7	-2.3%	-4.3%	?
COC(=O)Cn1c(C)c(C#N)c2ccccc21	21.5%	-2.6	?	28.8%	-9.1%	1.6%
Cc1cc(-c2nn(-c3ccccc3F)cc2CNCCc2cnc[nH]2)c(C)s1	9.5%	·	·	·	·	14.1µM*
COc1cccc(NC(=O)Cc2nnc(SCCOc3ccccc3)n2C)c1	23.0%[38.3 µM]	4.2	7.7	-1.8%	-2.8%	-11.0%
O=c1c2ccccc2nc(SCc2nc3ccccc3s2)n1Cc1ccco1	2.4%[38.3 µM]	4.8	-84.7*	-3.7%	-15.0%	-5.1%
